Measured values taken from PubChem BioAssay AID687001 (Broad Institute, 2013).
Potency and affinity values are given separately. Active and inactive are the calls of the source.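 How the source made its calls: active means signal-lowering compounds whose fitted half-maximal concentration is at or below twice the top tested dose in every run; inconclusive means runs disagree, flat 30 to 70% inhibition, or poor curve fit; inactive means the rest.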

Molecular target: Protein S100-A4 (Homo sapiens) (UniProt P26447)
Sequence (P26447 whole entry, looked up): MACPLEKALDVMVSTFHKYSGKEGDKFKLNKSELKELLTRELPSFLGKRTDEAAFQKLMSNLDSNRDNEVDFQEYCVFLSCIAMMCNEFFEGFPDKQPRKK
Test: S100A4-myosin IIA binding inhibitor potency, dose response, biochemical, fluorescence polarization, cherry-picked hits (AID 687001)
Conditions: FP, S100A4/TAMRA-myosin IIA peptide binding; series mostly up to 11 µM

outcome, inactive:
COc1ccc(CN(C)C[C@@H]2Oc3ccc(NC(=O)Cc4ccccc4)cc3CC(=O)N([C@@H](C)CO)C[C@H]2C)cc1
S=c1[nH]nc(-c2cc(-c3ccsc3)n[nH]2)n1-c1ccccc1
COc1cc(C(=O)NCCc2ncccc2C)ccc1OC1CCN(C(C)=O)CC1
COc1ccc(CN(C)C[C@@H]2Oc3ccc(NS(=O)(=O)c4ccccc4)cc3CC(=O)N([C@H](C)CO)C[C@H]2C)cc1
C[C@@H]1CN([C@H](C)CO)C(=O)c2cc(NC(=O)C3CC3)ccc2O[C@@H]1CN(C)C(=O)Nc1ccc2c(c1)OCO2
CC(OC(=O)C1CC(=O)N(Cc2ccco2)C1)C(=O)Nc1ccc(F)cc1Cl (centres undefined)
CCOc1ccc(OCCNC(=O)c2cc(C3CC3)nc3c2cnn3C(C)C)cc1
CCCNC(=O)N1[C@@H]2c3ccc(-c4ccccc4OC)c(=O)n3C[C@@H]2[C@@H](CO)[C@@H]1C(=O)NC1CCC1
COc1ccc(CNC(=O)CN2C(=O)c3ccccc3C2=O)cc1
CCC(c1nc2ccccc2[nH]1)n1c(-c2cnccn2)nc2ccccc21 (centres undefined)
Cc1ccc(C2=N/C(=C\c3ccc(F)cc3)C(=O)N2)cc1
COC(=O)[C@@H]1[C@@H](CO)[C@@H]2Cn3c(cccc3=O)[C@@H]2N1CC1CCOCC1
O=S(=O)(NCCN1CCOCC1)c1ccc(-c2ccc(S(=O)(=O)NCCN3CCOCC3)cc2)cc1
Cc1oc(-c2ccc(Cl)cc2)nc1CS(=O)CC(=O)NCCCN1CCN(Cc2ccccc2)CC1 (centres undefined)
Cc1cccc(-c2oc3ccc(-c4ccc5c(c4)OCO5)cc3c2-c2ccc(OC3CCCCO3)cc2)c1 (centres undefined)
CNC[C@H]1Oc2c(NC(=O)Nc3ccc(C(F)(F)F)cc3)cccc2C(=O)N([C@@H](C)CO)C[C@H]1C
CCC(=O)Nc1ccc2c(c1)OC[C@H](C)N(Cc1ccccc1C(=O)O)C[C@H](C)[C@@H](OC)CN(C)C2=O
COc1ccc(NC(=O)N(C)C[C@@H]2Oc3ncc(C#CC(C)(C)O)cc3C(=O)N([C@H](C)CO)C[C@@H]2C)cc1
O=c1[nH][nH]c(=O)c2nc(Nc3ccccc3)ncc12
Cc1noc(C)c1NC(=O)N[C@@H]1CC[C@H](CCNC(=O)C2CCOCC2)O[C@@H]1CO
COc1ccc(-c2ccc3c(c2)O[C@H](CN(C)Cc2cccnc2)[C@@H](C)CN([C@H](C)CO)S3(=O)=O)cc1
COC(=O)C1=C(C)N(C)C(=O)NC1c1cc(Cl)c(O)c(OC)c1 (centres undefined)
Cc1ccc(S(=O)(=O)Nc2ccc(O)c3ccccc23)c(C)c1
COc1ccc(C#Cc2ccc([C@H]3[C@H]4CN(C(=O)Nc5ccccc5)CCCCN4[C@H]3CO)cc2)cc1
COc1ccccc1CN1CCNC(=O)C1CC(=O)NCCCN1CCOCC1 (centres undefined)
C[C@@H]1CN([C@@H](C)CO)C(=O)c2cccc(N(C)C)c2O[C@@H]1CN(C)C(=O)Nc1cccc2ccccc12
COc1ccccc1-c1ccc2c(c1)O[C@H](CN(C)C(C)=O)[C@@H](C)CN([C@@H](C)CO)S2(=O)=O
O=C(C1CCCC1)N1C[C@@H]2[C@H](c3ccccc31)[C@@H](CO)N2C(=O)c1ccccc1F
Cc1sc2nc(SCC(=O)N3CCOCC3)[nH]c(=O)c2c1-c1ccccc1
CN(C)S(=O)(=O)c1ccc(NC(=O)CN2CCN(c3ccccn3)CC2)cc1
CC1CCCCC1NC(=O)CSc1nnc(-c2ccco2)n1N (centres undefined)
Cc1ccccc1NC(=O)C1CCN(S(=O)(=O)c2ccc3c(c2)NC(=O)C(C)S3)CC1 (centres undefined)
CCN1CCN(c2ccc(N3CCN(S(=O)(=O)c4ccc(C)c([N+](=O)[O-])c4)CC3)nn2)CC1
CCN1C(=O)c2ccccc2S(=O)(=O)c2ccc(C(=O)NCC(OC)OC)cc21
CCn1nc(C(=O)Nc2cc(Cl)ccc2-n2cncn2)c2ccccc2c1=O
C[C@@H]1CCCCO[C@@H](CN(C)C(=O)C2CCCCC2)[C@@H](C)CN([C@H](C)CO)C(=O)c2cc(NC(=O)CCCCCC(=O)Nc3ccccc3N)ccc2O1
Cc1ccccc1CN1CCC(n2nccc2NC(=O)CCOc2ccccc2)CC1
CC(C)NC(=O)N(C)C[C@@H]1Oc2c(NC(=O)Nc3cccc4ccccc34)cccc2C(=O)N([C@H](C)CO)C[C@H]1C
O=C(Cc1c(F)cccc1Cl)Nc1ccccn1
